Source: PubChem BioAssay (NCI)
About 83,000 compounds went through this panel and 20% of them were active in at least one assay; those are over-represented in the sample as a whole.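 The endpoint reported here, percent growth, reads 100 for growth as untreated, 0 for no net growth and -100 for all cells dead.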 A number with no mark means an inactive call. Activity calls are given as the source filed them.

test system: HCT-116 colon; experiment: NCI-60 one-dose screen, 48 h (100 = growth as untreated, 0 = no growth, -100 = all killed); conditions: 10 µM
Method: Growth inhibition of the HCT-116 human tumor cell line is measured as a screen for anti-cancer activity. Cells are grown in 96 well plates and exposed to the test compound for 48 hours. Compounds are tested at a single concentration, which is 10^-5 M for most compounds. The reported endpoint is percent growth (GI% or GIPRCNT), where numbers from 0 - 100% represent growth inhibition, and numbers from -100% - 0 represent cell death. For example, a value of 40 represents 60% growth inhibition. A value of 0 means no net growth occurred over the course of the experiment. A value of -40 indicates 40% of cells at the beginning of the experiment died by the end of the experiment. A value of -100 means all cells are dead at the end of the experiment.
NCI-60 Human Tumor Cell Lines Screen was performed using the standard one-dose NCI protocol, which is described in more detail at https://dtp.cancer.gov/discovery_development/nci-60/default.htm.
Compounds with GIPRCNT values below 10 were considered active. Activity score was based on GIPRCNT using the following formula: […]
Score is 0 for GIPRCNT values of 100 or above, 50 for GIPRCNT values of 0, and 100 for GIPRCNT values of -100.

| SMILES | growth |
| --- | --- |
| COc1ccc(OC)c(/C=C/c2nc(SC)n(-c3ccc(Cl)cc3)n2)c1 | 59.8% |
| Clc1ccccc1N=Cc1ccc2c(c1)OCO2 | 103% |
| FC(F)(F)c1ccc(-c2cnc(Cl)nc2N2CCC3(CC2)OCCO3)cc1 | 82.7% |
| Cc1cc2ccccc2nc1-c1ccccc1F | 102% |
| COc1ccc(-c2nc(-c3nc4ccc(Cl)cc4[nH]3)c3ccccn23)cc1 | 4.9% (active) |
| CC(=O)c1nc2ccccc2n1CCNC(N)=O | 37.2% |
| O=C(CNC(=O)OCc1ccccc1)NCC(=O)Oc1ccc([N+](=O)[O-])cc1 | 93.7% |
| COc1cc(-c2cc(/C=C/C(=O)c3ccc(N)cc3)[nH]n2)cc(OC)c1OC | -81.5% (active) |
| O=C(C[P+](c1ccccc1)(c1ccccc1)c1ccccc1)C[P+](c1ccccc1)(c1ccccc1)c1ccccc1 | -93.3% (active) |
| CCOC(=O)N1C=CC2C=CC1C1C=CC=CC2N1C(=O)OCC (stereo not given) | 94.7% |
| O=C1N=NC2=C1c1c3ccccc3c(O)n1CC2 | 93.9% |
| COc1cccc(C(=O)Nc2ccc(CN3CCc4nc5cc(OC)c(OC)cc5cc43)cc2)c1 | 38.9% |
| COc1cc(Nc2ncnc(Nc3ccc4c(n3)NC(=O)C(C)(C)O4)n2)cc(OC)c1OC | 24.2% |
| CCC(=O)N1C/C(=C/c2ccc(Cl)cc2)C(=O)/C(=C/c2ccc(Cl)cc2)C1 | -85.4% (active) |
| COc1cc(Cl)cc(-c2nn(-c3cccc(NC(=O)c4ccc(Cl)c(Cl)c4)c3)cc2-c2ccncc2)c1 | 44.1% |
| CN1CC[C@@H](c2c(O)cc(O)c3c(=O)cc(-c4ccccc4Cl)oc23)[C@@H](O)C1 | 8.46% (active) |
| Cc1cccc(Cl)c1NC(=O)c1ccc2nc(NC(=O)NC3CCN(C)CC3)sc2c1 | 81.9% |
| Clc1ccc2c(NCCCNc3nccc(Nc4ccc(Br)cc4)n3)ccnc2c1 | -97.5% (active) |
| COc1ccc2c(c1)sc1nc(-c3ccccc3)c(-c3cccnc3)n12 | 78.5% |
| CN(C)C(=S)N/N=C\C=N/NC(=S)N(C)C | 0.438% (active) |

| SMILES | growth |
| --- | --- |
| CCOC(=O)N/N=C\C(C)=N\NC(=O)OCC | 104% |
| CCN(CC)CCN1CC(=O)Nc2cc(Cl)ccc21 | 102% |
| O=C1OCC2=C1C(c1cccc(Cl)c1)c1cc3c(cc1N2CCO)CCC3 (stereo not given) | 2.02% (active) |
| COc1ccc(NC2=NC(C)(CO)CS2)cc1 (stereo not given) | 102% |
| CCCCCCc1cc(N=Nc2ccc(S(=O)(=O)Nc3cc(C)nc(C)n3)cc2)c(O)cc1O | 86.3% |
| CCN(CC)CCSCCN(CC)CC | 107% |
| O=[N+]([O-])c1ccc(Oc2cc(Cl)c(Cl)cc2Cl)c(C(F)(F)F)c1 | 102% |
| CC(C)=CCc1cc(O)cc2c1OC(C=C(C)C)C1=C2C(=O)C2=C(NCCS2(=O)=O)C1=O (stereo not given) | -15.4% (active) |
| COc1ccc(Nc2nc3ccc(NC(=O)NC4CCCCC4)cc3[nH]c2=O)cc1 | 102% |
| Cc1ccc(Nc2cc(C)nc(NCCCNc3ccnc4cc(Cl)ccc34)n2)cc1 | -100% (active) |
| COc1ccc(-c2nn(-c3cccc(NC(=O)c4cccc(C(F)(F)F)c4)c3)cc2-c2ccncc2)cc1Cl | 14.5% |
| COc1cc2cc3c(nc2cc1OC)CCN3Cc1ccc(NC(=O)c2ccc(Cl)c(C(F)(F)F)c2)cc1 | 93.4% |
| Cc1ccc(NC(=O)Nc2c(Cl)cccc2Cl)cn1 | 104% |
| CN(C)CCN=c1nc2c(c(N)n1-c1ccccc1)c(=S)n(-c1ccccc1)c(=S)n2-c1ccccc1 | -22.1% (active) |
| COc1ccc(-c2nn(-c3cccc(NC(=O)Nc4ccccc4)c3)cc2-c2ccncc2)cc1Cl | 5.36% (active) |
| COc1cc(-c2cc(C(=O)N3CCN(C(=O)c4ccccc4NCc4ccco4)CC3)nc3cc(-c4ccccc4)nn23)cc(OC)c1OC | 20% |
| CC(=O)N1C/C(=C/c2ccc(Cl)cc2)C(=O)/C(=C/c2ccc(Cl)cc2)C1 | -66.4% (active) |
| COc1cc(Cl)cc(-c2nn(-c3cccc(NC(=O)Nc4cc(C(F)(F)F)cc(C(F)(F)F)c4)c3)cc2-c2ccncc2)c1 | -4.6% (active) |
| O=C(Nc1ccc(CN2CCc3nc4cc(O)c(O)cc4cc32)cc1)c1ccc(Cl)c(Cl)c1 | 100% |
| CC1(C)N=C(N)N=C(N)N1c1ccc(CCc2ccccc2)c(Cl)c1 | 10.2% |
